Screens: PubChem, Broad Institute
The entries come from a sample that favours hits as a whole.
DUX4 txn inh = inhibitors of DUX4-driven ZSCAN4 reporter expression, primary screen, 293T cells, Gaussia and Italica luciferase; actives 0.8% (n = 37,000); activity change, negative = inhibition, % (test concentration not listed); 293T-iDUX4 ZSCAN4-Gaussia luciferase reporter, 24 h; active compounds read low;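 active means mean inhibition of at least 10% in the main channel, exceeding the control channel by a set limit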;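 further: 0% = median of neutral control wells and -100% = median of positive control wells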
An asterisk follows results filed as active; ! = repeats disagree.

What do the screens show for `O=C(Cc1ccncc1)N1CCCCN2[C@H](C1)[C@H](c1ccc(C#Cc3ccccc3F)cc1)[C@@H]2CO`?
DUX4 txn inh: -63*

How did COC(=O)[C@@H]1[C@@H](CO)[C@@H]2Cn3c(ccc(-c4ccccc4OC)c3=O)[C@H]1N2Cc1ccccc1 do in these assays?
DUX4 txn inh: -8

What do the screens show for `N#Cc1ccc(-c2ccc([C@@H]3[C@@H](CO)N4CCCCN(C(=O)Cc5ccccc5)C[C@H]34)cc2)cc1`?
DUX4 txn inh: 5

What do the screens show for `O=C(O)[C@@H]1[C@@H](CO)[C@@H]2Cn3c(ccc(-c4cccnc4)c3=O)[C@H]1N2S(=O)(=O)c1ccccc1F`?
DUX4 txn inh: -2

How did C/C=C/c1ccc(C2[C@@H]3CN(Cc4ccccn4)C[C@H]2N3)cc1 (stereo partly drawn) do in these assays?
DUX4 txn inh: -2

What do the screens show for `C/C=C/c1ccc(C2[C@@H]3CN(C(C)=O)C[C@H]2N3)cc1` (stereo partly drawn)?
DUX4 txn inh: -21*!

What do the screens show for `C/C=C/c1ccc(C2[C@@H]3CN(C(=O)C4CCCC4)C[C@H]2N3)cc1` (stereo partly drawn)?
DUX4 txn inh: 12

What do the screens show for `O=C(Cc1ccccc1)N1CCCCN2[C@H](CO)[C@@H](c3ccc(C#CC4(O)CCCC4)cc3)[C@H]2C1`?
DUX4 txn inh: -6

Results for CCC(=O)N1[C@@H]2Cn3c(ccc(-c4cccc(F)c4)c3=O)[C@H]1[C@@H](C(=O)OC)[C@@H]2CO ?
DUX4 txn inh: 1

How did COC(=O)[C@@H]1[C@@H](CO)[C@@H]2Cn3c(ccc(-c4ccccc4)c3=O)[C@H]1N2CC1CC1 do in these assays?
DUX4 txn inh: -2
